# Test results: PubChem BioAssay (NCATS)
# Several values for one entry are separate records, joined by “and”; a condition that tells them apart may be missing. Identical values can stand only once. Inconclusive results are not listed. A call without a number means that no potency is given here. Activity calls are given as the source filed them. Unless noted, calls come from the whole dose curve; as a rule, active = well fitted curve in the direction sought with a large enough effect; inconclusive = small, poorly fitted or top-dose-only effect, or another doubt; inactive = no such curve, though single readings can be large; an effect the other way counts as inactive or inconclusive.
# Assays:
# [1] = qHTS assay for small molecule antagonists of peroxisome proliferator-activated receptor delta signaling (AID 588535; active = well fitted inhibition curve with a large enough effect in the signal ratio, with a control signal flat, not every such curve was filed as active; the % refers to the signal ratio;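 for max response: cells co-treated with a PPAR-delta agonist as stimulator during compound exposure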); conditions: HEK293T PPARd-UAS-bla, beta-lactamase FRET ratio, 18 h; 460 nm channel
# In short: (§1)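 Antagonist-mode beta-lactamase reporter (GeneBLAzer PPAR-delta-UAS-bla) in HEK293T cells, 2% charcoal/dextran FBS, 4000 cells/well. Compound titrations, 18 h at 37 C; CCF4 ratio read, IC50 and efficacy from Hill fits.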
# [2] = biological target: Peroxisome proliferator-activated receptor delta (Homo sapiens) (UniProt Q03181); test: as above; conditions: HEK293T PPARd-UAS-bla, beta-lactamase FRET ratio, 18 h; series mostly up to 76.7 µM
# In short: as §1
# [3] = biological target: Peroxisome proliferator-activated receptor gamma (Homo sapiens) (UniProt P37231); test: qHTS assay for small molecule agonists of peroxisome proliferator-activated receptor gamma signaling (AID 588536; active = well fitted curve in the direction sought with a large enough effect in the signal ratio, with a control signal flat, not every such curve was filed as active; the % refers to the signal ratio); conditions: HEK293 PPARg-UAS-bla, beta-lactamase ratio, 16 h, percent of rosiglitazone response, DMSO as zero; series mostly up to 76.7 µM
# In short: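 GeneBLAzer PPAR-gamma-UAS-bla HEK293 cells in 1% charcoal/dextran-treated FBS medium were treated 16 h at 37 C with compounds. Beta-lactamase activity was read by CCF4 ratio (460/530 nm). Response was normalized to 2 uM rosiglitazone (100%) and DMSO, then Hill-fitted for EC50 and efficacy.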
# [4] = biological target: Peroxisome proliferator-activated receptor gamma (Homo sapiens) (UniProt P37231); test: qHTS assay for small molecule antagonists of peroxisome proliferator-activated receptor gamma signaling (AID 588537; active = well fitted inhibition curve with a large enough effect in the signal ratio, with a control signal flat, not every such curve was filed as active; the % refers to the signal ratio; note: potency is the fitted concentration of half-maximal effect); conditions: HEK293 PPARg-UAS-bla, beta-lactamase ratio, antagonist mode; series mostly up to 76.8 µM
# In short: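 PPARγ-UAS-bla HEK293 cells (3000/well) in 1% charcoal/dextran-stripped FBS are treated with compound, then stimulated with 50 nM rosiglitazone for 16 h at 37 °C. Read-out is CCF4 β-lactamase fluorescence after 2 h at RT. IC50 comes from Hill fits normalised to rosiglitazone and DMSO.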
# [5] = biological target: Vitamin D3 receptor (Homo sapiens) (UniProt P11473); test: qHTS assay for small molecule antagonists of vitamin D receptor signaling (AID 588541; calls by dose curve;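 note: receptor activated by calcitriol during compound treatment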); conditions: HEK293T VDR-UAS-bla, beta-lactamase ratio, antagonist mode; series mostly up to 76.7 µM
# In short: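 VDR-UAS-bla HEK293T cells in 2% charcoal-stripped FBS were stimulated with 1-alpha,25-dihydroxyvitamin D3 (3 nM final) plus compound for 16 h at 37 C. The beta-lactamase CCF4 readout was normalized to 50 nM agonist and DMSO, and Hill fits gave IC50.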
# [6] = biological target: Vitamin D3 receptor (Homo sapiens) (UniProt P11473); test: qHTS assay for small molecule agonists of vitamin D receptor signaling (AID 588543; calls by dose curve); conditions: HEK293T VDR-UAS-bla, beta-lactamase ratio, 16 h; series mostly up to 76.8 µM
# In short: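 VDR-UAS-bla HEK293T cells, 2000/well, 2% charcoal-stripped FBS; compound titration 16 h at 37 C; CCF4 beta-lactamase ratio read. Normalized to 50 nM 1-alpha,25-dihydroxyvitamin D3 (100%) and DMSO; Hill fit gives EC50, efficacy.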
# [7] = qHTS assay for small molecule agonists of retinoid X receptor alpha signaling (AID 588544); conditions: HEK293T RXRa-UAS-bla, beta-lactamase reporter, 18 h; 530 nm emission
# [8] = biological target: Thyroid hormone receptor beta (Homo sapiens) (UniProt P10828); test: qHTS assay for small molecule agonists of thyroid hormone receptor beta signaling (AID 588545; calls by dose curve); conditions: TR-UAS-bla GripTite HEK 293, beta-lactamase ratio, agonist mode, 18 h, percent of T3 response, DMSO as zero; series mostly up to 76.7 µM
# In short: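 HEK 293 TR-UAS-bla; agonist mode; 18 hrs, 37 C; CCF4, ex 405/em 460 and 530 nm; norm. T3 10 nM = 100%, DMSO = 0%; Hill fit → EC50, efficacy.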
# [9] = qHTS assay for small molecule antagonists of retinoid X receptor alpha signaling (AID 588546; active = well fitted inhibition curve with a large enough effect in the signal ratio, with a control signal flat, not every such curve was filed as active; the % refers to the signal ratio; note: potency is the fitted concentration of half-maximal effect;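 for max response: cells stimulated with 9-cis-retinoic acid as agonist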); conditions: HEK293T RXRa-UAS-bla, beta-lactamase ratio, antagonist mode; measured here: W530 green channel, cytotoxicity proxy
# In short: (§2)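 Beta-lactamase reporter inhibition, read as CCF4 fluorescence ratio (ex 405, em 460/530 nm) after 2 h at RT. HEK293T UAS-bla cells, 2500/well, were stimulated with 9-cis-RA at 500 or 100 nM final alongside test compound for 18 h at 37 C.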
# [10] = biological target: Retinoic acid receptor RXR-alpha (Homo sapiens) (UniProt P19793); test: as above; conditions: HEK293T RXRa-UAS-bla, beta-lactamase ratio, antagonist mode
# In short: as §2
# [11] = biological target: Thyroid hormone receptor beta (Homo sapiens) (UniProt P10828); test: qHTS assay for small molecule antagonists of thyroid hormone receptor beta signaling (AID 588547; active = well fitted inhibition curve with a large enough effect in the signal ratio, with a control signal flat, not every such curve was filed as active; the % refers to the signal ratio;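 note: cells stimulated with 0.4 nM T3 agonist during compound exposure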); conditions: TR-UAS-bla HEK293, beta-lactamase ratio, antagonist mode, 18 h
# In short: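 TR-UAS-bla GripTite HEK293 cells in 2% charcoal/dextran FBS medium; compounds 0.59 nM to 92 uM with T3 at 0.4nM final, 18 h at 37 C. Beta-lactamase read by CCF4 fluorescence (460/530 nm); Hill fits gave IC50 and efficacy.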
# [12] = biological target: Voltage-gated inwardly rectifying potassium channel KCNH2 (Homo sapiens) (UniProt Q12809); test: qHTS Assay for Small Molecule Inhibitors of the Human hERG Channel Activity (AID 588834); conditions: U2OS BacMam hERG, FluxOR thallium flux fluorescence; series mostly up to 46.1 µM;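 note: lower thallium flux fluorescence means stronger hERG block; nearly all actives have a fitted effect of over 50% in size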; note: potency is the fitted concentration of half-maximal effect
# In short: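 U2OS cells BacMam-transduced with hERG, 2000 cells/well, compound ~10 min at 37 °C before stimulation buffer. FluxOR thallium flux fluorescence read kinetically on FDSS; decrease indicates block; AC50 from Hill fits.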
# [13] = biological target: Luciferin 4-monooxygenase (Photinus pyralis) (UniProt P08659); test: Biochemical firefly luciferase enzyme assay for NPC (AID 624030);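 note: purified P. pyralis luciferase at 10 nM with luciferin and ATP substrate; nearly all actives have a fitted effect of over 70% in size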; conditions: purified P. pyralis luciferase, luminescence, 5 min; series mostly up to 58.6 µM
# In short: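 Purified P. pyralis luciferase at 10 nM in 50 mM Tris Acetate (final), luminescence read within 5 minutes of enzyme addition to compounds. Activity normalised to PTC124 versus DMSO; concentration-response curves classed by r2, magnitude and activity.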
# [14] = S16 Schwann cell PMP22 intronic element firefly luciferase assay (AID 624032); conditions: S16 rat Schwann cells, PMP22 element FLuc, 24 h; series mostly up to 57.5 µM; note: nearly all actives have a fitted effect of over 30% in size
# In short: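 Rat S16 Schwann cells stably carrying firefly luciferase driven by a PMP22 intronic element, in 10% FBS, treated 24 h at 37 C. ONE-Glo luminescence normalized to PTC124 control and DMSO (0%); curves classed by r2, magnitude and activity.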
# [15] = biological target: Peroxisome proliferator-activated receptor delta (Homo sapiens) (UniProt Q03181); test: qHTS assay for small molecule agonists of peroxisome proliferator-activated receptor delta signaling (AID 588534; calls by dose curve); conditions: HEK293T PPARdelta-UAS-bla, beta-lactamase ratio, 18 h; series mostly up to 76.7 µM
# In short: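 Cells carrying a PPAR-delta beta-lactamase reporter were treated with compounds for 18 h at 37 °C in agonist mode. CCF4 fluorescence was read after 2 h; EC50 and efficacy from Hill fits.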
# [16] = S16 Schwann cell viability assay (CellTiter-Glo assay) (AID 624031); conditions: S16 rat Schwann cells viability, 24 h; series mostly up to 57.5 µM;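 note: cellular ATP luminescence as a viability measure; nearly all actives have a fitted effect of over 70% in size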
# In short: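 Luminescent ATP read-out (CellTiter-Glo) after 24 h compound exposure of native S16 rat Schwann cells at 37 °C. Signals were normalized between cell-free wells and DMSO-treated cells, set as 0% activity.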
# [17] = qHTS of Trypanosoma Brucei Inhibitors: LOPAC Validation (AID 624147); conditions: purified enzyme assay, luminescence, 45 min; series mostly up to 57.5 µM
# In short: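 Enzyme and substrate buffer are dispensed first and compound is pin-transferred. ADP at 130 uM final then starts the reaction, which runs 45 min at room temperature. Detection reagent is added for 10 min before luminescence is imaged.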
# [18] = qHTS for Inhibitors of the vitamin D receptor (VDR): Hit Validation using a Texas Red Assay (AID 602201); conditions: VDR coregulator binding, Texas Red fluorescence polarization; series mostly up to 57.1 µM
# In short: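 Fluorescence polarization with 1.5 uM VDR-LBD, LG19078 and 7 nM Texas Red (final). After 2 hours at ambient temperature, read at Ex 595 nm/Em 615 nm.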
# [19] = S16 Schwann cell PMP22 intronic element beta-lactamase assay (AID 624044; calls by dose curve; note: nearly all actives have a fitted effect of over 15% in size; note: potency is the fitted concentration of half-maximal effect); conditions: S16 rat Schwann cells, PMP22 element beta-lactamase FRET, 24 h; series mostly up to 38.3 µM
# In short: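 Rat S16 Schwann cells with beta-Lac driven by a PMP22 intronic element, compound-treated 24 h at 37 °C. LiveBLAzer FRET B/G read: 460 nm normalized to potassium clavulanate vs DMSO; 535 nm FRET as viability; concentration-effect curves classified.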
# Sequence of Vitamin D3 receptor (Homo sapiens) (P11473 whole entry, looked up): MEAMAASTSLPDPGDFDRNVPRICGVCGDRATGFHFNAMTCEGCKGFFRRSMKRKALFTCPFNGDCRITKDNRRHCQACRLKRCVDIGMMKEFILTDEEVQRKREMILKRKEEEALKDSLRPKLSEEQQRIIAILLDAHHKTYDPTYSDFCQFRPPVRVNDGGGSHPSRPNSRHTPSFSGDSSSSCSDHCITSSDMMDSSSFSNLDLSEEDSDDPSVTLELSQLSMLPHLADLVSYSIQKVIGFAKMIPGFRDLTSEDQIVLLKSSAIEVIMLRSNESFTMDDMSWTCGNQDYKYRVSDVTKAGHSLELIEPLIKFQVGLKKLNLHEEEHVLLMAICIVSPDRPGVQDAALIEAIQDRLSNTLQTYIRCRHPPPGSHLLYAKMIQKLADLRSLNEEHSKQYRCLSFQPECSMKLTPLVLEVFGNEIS
# Sequence of Peroxisome proliferator-activated receptor delta (Homo sapiens) (Q03181 whole entry, looked up): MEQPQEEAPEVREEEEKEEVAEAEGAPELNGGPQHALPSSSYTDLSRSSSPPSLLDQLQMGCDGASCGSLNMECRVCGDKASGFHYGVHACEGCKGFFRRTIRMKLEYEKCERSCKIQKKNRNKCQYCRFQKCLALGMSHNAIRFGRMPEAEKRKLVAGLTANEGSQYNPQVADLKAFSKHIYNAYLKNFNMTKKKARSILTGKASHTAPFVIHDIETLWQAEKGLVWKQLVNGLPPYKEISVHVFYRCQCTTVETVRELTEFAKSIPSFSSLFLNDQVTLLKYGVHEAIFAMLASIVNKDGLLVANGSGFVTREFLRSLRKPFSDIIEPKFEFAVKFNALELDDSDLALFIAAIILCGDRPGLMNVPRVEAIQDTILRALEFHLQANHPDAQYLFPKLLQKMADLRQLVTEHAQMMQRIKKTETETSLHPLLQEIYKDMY
# Sequence of Voltage-gated inwardly rectifying potassium channel KCNH2 (Homo sapiens) (Q12809 whole entry, looked up): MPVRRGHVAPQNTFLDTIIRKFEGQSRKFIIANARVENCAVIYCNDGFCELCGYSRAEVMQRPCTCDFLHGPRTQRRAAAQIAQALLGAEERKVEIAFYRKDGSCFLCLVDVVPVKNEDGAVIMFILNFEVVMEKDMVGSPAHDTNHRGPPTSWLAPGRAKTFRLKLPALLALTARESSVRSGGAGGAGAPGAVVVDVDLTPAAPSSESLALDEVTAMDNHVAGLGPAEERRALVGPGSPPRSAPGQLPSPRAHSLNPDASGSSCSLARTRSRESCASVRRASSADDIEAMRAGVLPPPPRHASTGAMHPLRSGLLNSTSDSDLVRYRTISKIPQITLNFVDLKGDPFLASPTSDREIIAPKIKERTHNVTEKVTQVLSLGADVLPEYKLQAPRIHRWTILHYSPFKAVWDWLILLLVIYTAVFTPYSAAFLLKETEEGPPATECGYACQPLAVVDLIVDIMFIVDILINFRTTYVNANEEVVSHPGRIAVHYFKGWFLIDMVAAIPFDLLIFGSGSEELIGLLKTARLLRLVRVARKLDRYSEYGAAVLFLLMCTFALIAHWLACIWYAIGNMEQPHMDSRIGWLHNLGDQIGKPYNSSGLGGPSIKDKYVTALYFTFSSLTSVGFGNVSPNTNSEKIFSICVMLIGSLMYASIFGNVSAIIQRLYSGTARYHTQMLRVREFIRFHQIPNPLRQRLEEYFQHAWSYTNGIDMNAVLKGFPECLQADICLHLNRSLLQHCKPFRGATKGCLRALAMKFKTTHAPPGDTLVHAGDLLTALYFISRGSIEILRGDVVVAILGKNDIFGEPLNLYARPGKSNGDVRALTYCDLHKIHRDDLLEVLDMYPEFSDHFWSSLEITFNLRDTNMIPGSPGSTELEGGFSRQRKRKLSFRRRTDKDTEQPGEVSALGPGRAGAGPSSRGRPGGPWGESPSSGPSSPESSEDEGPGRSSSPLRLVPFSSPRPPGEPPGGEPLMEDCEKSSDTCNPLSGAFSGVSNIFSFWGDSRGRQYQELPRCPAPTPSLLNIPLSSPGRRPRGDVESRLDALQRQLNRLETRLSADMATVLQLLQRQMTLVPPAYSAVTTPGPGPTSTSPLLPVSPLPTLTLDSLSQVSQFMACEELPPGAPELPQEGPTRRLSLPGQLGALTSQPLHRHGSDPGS
# Sequence of Retinoic acid receptor RXR-alpha (Homo sapiens) (P19793 whole entry, looked up): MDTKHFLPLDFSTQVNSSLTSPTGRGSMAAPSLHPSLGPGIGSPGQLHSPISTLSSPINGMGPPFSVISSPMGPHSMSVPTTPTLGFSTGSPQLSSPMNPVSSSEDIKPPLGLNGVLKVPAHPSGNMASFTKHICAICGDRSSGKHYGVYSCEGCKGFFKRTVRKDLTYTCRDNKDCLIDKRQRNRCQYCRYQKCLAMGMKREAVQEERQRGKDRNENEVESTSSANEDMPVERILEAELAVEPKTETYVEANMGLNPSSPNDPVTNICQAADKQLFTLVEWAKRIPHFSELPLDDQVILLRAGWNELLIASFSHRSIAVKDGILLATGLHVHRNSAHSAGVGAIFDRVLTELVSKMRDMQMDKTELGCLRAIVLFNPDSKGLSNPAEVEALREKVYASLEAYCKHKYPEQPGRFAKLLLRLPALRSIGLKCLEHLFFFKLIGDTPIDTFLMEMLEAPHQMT
# Sequence of Thyroid hormone receptor beta (Homo sapiens) (P10828 whole entry, looked up): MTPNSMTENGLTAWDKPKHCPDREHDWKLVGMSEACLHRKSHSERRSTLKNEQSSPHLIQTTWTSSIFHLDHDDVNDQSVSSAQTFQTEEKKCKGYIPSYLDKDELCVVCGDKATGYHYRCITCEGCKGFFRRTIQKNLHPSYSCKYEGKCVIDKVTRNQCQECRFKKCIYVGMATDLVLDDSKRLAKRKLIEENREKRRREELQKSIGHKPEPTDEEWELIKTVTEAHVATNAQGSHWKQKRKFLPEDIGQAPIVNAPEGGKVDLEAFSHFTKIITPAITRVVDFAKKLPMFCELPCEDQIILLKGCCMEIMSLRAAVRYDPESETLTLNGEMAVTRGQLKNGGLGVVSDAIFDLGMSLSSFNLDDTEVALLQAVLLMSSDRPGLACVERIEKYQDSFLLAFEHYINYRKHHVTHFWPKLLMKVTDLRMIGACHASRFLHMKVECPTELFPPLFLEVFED
# Sequence of Peroxisome proliferator-activated receptor gamma (Homo sapiens) (P37231 whole entry, looked up): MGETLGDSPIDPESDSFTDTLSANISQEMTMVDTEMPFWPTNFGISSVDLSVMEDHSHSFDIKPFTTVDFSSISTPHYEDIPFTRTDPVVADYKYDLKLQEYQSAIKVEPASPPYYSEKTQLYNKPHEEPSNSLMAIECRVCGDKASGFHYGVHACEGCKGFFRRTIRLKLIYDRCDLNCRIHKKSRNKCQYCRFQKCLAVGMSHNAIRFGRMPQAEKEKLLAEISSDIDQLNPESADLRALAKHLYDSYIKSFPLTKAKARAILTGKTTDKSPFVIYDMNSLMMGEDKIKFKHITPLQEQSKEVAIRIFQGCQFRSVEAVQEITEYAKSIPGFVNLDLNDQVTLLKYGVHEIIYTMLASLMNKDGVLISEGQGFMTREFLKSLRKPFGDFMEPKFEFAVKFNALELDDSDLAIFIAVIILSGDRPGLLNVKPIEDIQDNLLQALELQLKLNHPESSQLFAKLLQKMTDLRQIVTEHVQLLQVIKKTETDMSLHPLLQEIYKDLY
# Sequence of Luciferin 4-monooxygenase (Photinus pyralis) (P08659 whole entry, looked up): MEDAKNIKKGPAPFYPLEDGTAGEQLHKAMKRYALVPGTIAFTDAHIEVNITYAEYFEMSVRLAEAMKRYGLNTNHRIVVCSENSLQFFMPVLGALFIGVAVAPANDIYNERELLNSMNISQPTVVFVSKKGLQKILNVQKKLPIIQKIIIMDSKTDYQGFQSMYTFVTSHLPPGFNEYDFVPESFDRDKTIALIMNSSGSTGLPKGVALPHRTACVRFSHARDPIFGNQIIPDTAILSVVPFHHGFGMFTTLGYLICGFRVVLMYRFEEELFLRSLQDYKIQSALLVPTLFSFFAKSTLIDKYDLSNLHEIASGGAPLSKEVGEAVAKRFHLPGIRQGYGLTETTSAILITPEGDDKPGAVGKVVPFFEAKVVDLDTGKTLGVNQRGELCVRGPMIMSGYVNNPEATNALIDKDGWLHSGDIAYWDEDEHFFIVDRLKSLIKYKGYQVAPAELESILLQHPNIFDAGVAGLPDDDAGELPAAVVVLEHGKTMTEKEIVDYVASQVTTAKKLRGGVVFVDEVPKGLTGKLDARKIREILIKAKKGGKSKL
structure (smiles),measurement,setting,value
OCCOc1ccccc1,max response,[1],16.7% and 12.5% and -5.77%
same,outcome,[2],inactive
same,outcome,[3],inactive
same,Potency,[4],inactive
same,outcome,[5],inactive
same,outcome,[6],inactive
same,max response,[7],-2.94% and -12.9% and -4.25%
same,outcome,[8],inactive
same,max response,[9],-0.71% and -11.6% and -11.4%
same,max response,[10],15.3% (inactive) and -5.21% (inactive) and -13.9% (inactive)
same,activity change % (negative = inhibition),[11],12.7% (inactive) and 7.54% (inactive) and 6.22% (inactive)
same,Potency,[12],inactive
same,Potency,[13],inactive
same,Potency,[14],inactive
CCCCOCCOCCOCc1cc2c(cc1CCC)OCO2,outcome,[15],inactive
C=C(C)[C@H]1Cc2c(ccc3c2O[C@@H]2COc4cc(OC)c(OC)cc4[C@@H]2C3=O)O1,Potency,[4],44.7 µM (active)
same,outcome,[8],inactive
same,max response,[9],12.4%
same,Potency,[10],20 µM (active)
same,Potency,[12],inactive
same,Potency,[13],inactive
same,Potency,[16],inactive
same,outcome,[17],inactive
Oc1cccc2cccnc12,outcome,[15],inactive
same,max response,[1],-10.4% and -24.8%
same,outcome,[2],inactive
same,outcome,[3],inactive
same,Potency,[4],inactive
same,outcome,[5],inactive
same,outcome,[6],inactive
same,outcome,[8],inactive
same,max response,[9],12%
same,max response,[10],-19.8% (inactive)
same,activity change % (negative = inhibition),[11],-18.8% (inactive) and -22.1% (inactive)
same,Potency,[12],inactive
same,Potency,[13],inactive
same,Potency,[14],inactive
CCCNC(=O)NS(=O)(=O)c1ccc(Cl)cc1,outcome,[15],inactive
CN(C)/N=N/c1nc[nH]c1C(N)=O,outcome,[15],inactive
Cc1cc(SCc2sc(-c3ccc(C(F)(F)F)c(F)c3)nc2C)ccc1OCC(=O)O,max response,[9],25.2%
same,max response,[10],-3.24% (inactive)
same,outcome,[18],inactive
O=c1[nH]c2ccccc2n1C1CCN(CCCC(c2ccc(F)cc2)c2ccc(F)cc2)CC1,max response,[9],-25.7%
same,Potency,[10],17.8 µM (active)
same,outcome,[17],inactive
CN(C)CCC=C1c2ccccc2CCc2ccccc21,activity change % (negative = inhibition),[11],-28.2% (inactive)
COc1cc2c(c(OC)c1OC)-c1ccc(OC)c(=O)cc1[C@@H](NC(C)=O)CC2,activity change % (negative = inhibition),[11],-20.1% (inactive)
same,Potency,[19],0.0891 µM (active)
CCN(CC)CCN1C(=O)CN=C(c2ccccc2F)c2cc(Cl)ccc21,Potency,[12],3.98 µM (active)
same,Potency,[13],inactive
same,Potency,[16],inactive
same,Potency,[14],inactive
same,Potency,[19],inactive
N#CC(C#N)=Cc1ccc(O)c(O)c1,Potency,[12],inactive
same,Potency,[13],inactive
same,Potency,[16],inactive
same,outcome,[17],inactive
CC(=O)[C@H]1CC[C@H]2[C@@H]3CC[C@H]4C[C@](C)(O)CC[C@]4(C)[C@H]3CC[C@]12C,Potency,[12],inactive
same,Potency,[13],inactive
same,Potency,[16],inactive
same,Potency,[14],inactive
same,Potency,[19],inactive
same,outcome,[17],inactive
CC1NCCOC1c1ccccc1 (stereo not drawn),Potency,[12],inactive
same,Potency,[13],inactive
same,Potency,[16],inactive
same,Potency,[14],inactive
CCC1(C2=NCCN2)Cc2ccccc2O1 (stereo not drawn),Potency,[12],inactive
same,Potency,[13],inactive
same,Potency,[16],inactive
same,Potency,[14],inactive
same,outcome,[17],inactive
CC1OC(C)OC(C)O1 (stereo not drawn),Potency,[12],inactive
same,Potency,[13],inactive
same,Potency,[16],inactive
same,Potency,[14],inactive
same,Potency,[19],inactive
Cc1ncc(CNC(=O)N(CCCl)N=O)c(N)n1,Potency,[12],inactive
same,Potency,[13],inactive
same,Potency,[16],inactive
same,Potency,[14],inactive
same,Potency,[19],inactive
same,outcome,[17],inactive
O=[N+]([O-])c1cc([As](=O)(O)O)ccc1O,Potency,[12],inactive
same,Potency,[13],inactive
same,Potency,[16],inactive
same,Potency,[14],inactive
same,Potency,[19],inactive
